The results in this text go back to PubChem BioAssay (NCATS).

The structures appear in SMILES notation. Records with an inconclusive call do not appear. Unmarked numbers belong to inactive results. The source made the active and inactive calls. Calls follow the shape of the dose curve; as a rule, active = well fitted inhibition curve with a large enough effect; inconclusive = small, poorly fitted or top-dose-only effect; inactive = flat fitted curve, though single readings scatter.
Potency is read from the fitted curve at half-maximal effect.

Chain of Luciferin 4-monooxygenase (Photinus pyralis) (P08659 whole entry, looked up): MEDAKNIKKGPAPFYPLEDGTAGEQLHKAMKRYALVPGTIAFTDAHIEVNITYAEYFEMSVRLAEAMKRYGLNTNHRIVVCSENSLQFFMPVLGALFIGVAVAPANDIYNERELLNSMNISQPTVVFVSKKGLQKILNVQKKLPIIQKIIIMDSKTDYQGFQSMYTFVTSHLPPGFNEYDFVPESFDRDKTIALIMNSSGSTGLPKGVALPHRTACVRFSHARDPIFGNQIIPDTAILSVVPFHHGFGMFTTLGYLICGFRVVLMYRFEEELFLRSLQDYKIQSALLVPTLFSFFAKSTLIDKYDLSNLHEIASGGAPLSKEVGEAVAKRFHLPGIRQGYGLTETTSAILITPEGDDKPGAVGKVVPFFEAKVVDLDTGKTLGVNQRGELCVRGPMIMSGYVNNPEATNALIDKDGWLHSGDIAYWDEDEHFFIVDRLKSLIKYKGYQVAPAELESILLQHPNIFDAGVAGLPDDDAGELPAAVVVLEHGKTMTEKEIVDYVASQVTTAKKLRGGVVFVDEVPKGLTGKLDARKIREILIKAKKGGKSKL

The assay addresses Luciferin 4-monooxygenase (Photinus pyralis) (UniProt P08659). Kind of assay: Biochemical firefly luciferase enzyme assay for NPC (AID 624030). Also: nearly all actives have a fitted effect of over 70% in size.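 As to activity change, negative = inhibition: 0% = DMSO and -100% = full luciferase inhibition by PTC124 control.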 As to conditions: purified P. pyralis luciferase, luminescence, 5 min; series mostly up to 58.6 µM; activity change, negative = inhibition: at the top concentration. The text has this: Charcot-Marie-Tooth-Association [CMTA] National Center for Advancing Translational Sciences [NCATS] Charcot-Marie-Tooth (CMT) disease was first characterized by Jean-Martin Charcot and Pierre Marie in France and, independently, by Howard Henry Tooth in England in 1886. CMT is one of the most common inherited neurological diseases, affecting approximately 1 in 2,500 Americans. […] The most prevalent type of CMT is known as CMT1A and caused by a duplication of the PMP22 gene which leads to over-expression of this protein. PMP22 is a glycosylated intrinsic membrane protein accounting for 2-5% of the myelin protein content, and its over-expression results in demyelination and subsequently axonal loss. A pair of cellular transcription-based assays was developed in the S16 rat Schwann cell lines (Hai, M., et al., 2002) stably transfected with orthogonal reporters - firefly luciferase (Fluc) and beta-lactamase (beta-Lac) - whose expression is driven by an intronic regulatory element of the PMP22 gene (Jones, E.A., et al., 2011) to recapitulate endogenous expression of PMP22. A comprehensive library of approved drugs, the NCGC Pharmaceutical Collection (Huang, R., et al., 2011), was screened in the cross-validating platform of the orthogonal reporter assays to identify drug modulators inhibitory towards PMP22 expression. A set of counter-screens was devised to address non-specific activity of the library. An ATP-dependent CellTiter-Glo assay (developed by Promega Corp) was utilized to control cell viability. In addition, biochemical Fluc enzyme assay was performed to assess direct inhibition of the Fluc enzymatic activity. References Hai, M., Muja, N., DeVries, G.H., Quarles, R.H. and Patel, P.I. Comparative analysis of Schwann cell lines as model systems for myelin gene transcription studies. J Neurosci Res, 2002. 69(4): pp 497-508 Huang, R., Southall, N., Wang, Y., Yasgar A., Shinn P., Jadhav, A. , Nguyen, D.-T. and Austin, C.P., The NCGC pharmaceutical collection: a comprehensive resource of clinically approved drugs enabling repurposing and chemical genomics. Sci Transl Med, 2011. 3(80): p. 80ps16.
Compounds were transferred to the plates in 23nl, and one microliter/well luciferase enzyme-buffer solution (10 nM P. pyralis luciferase and 50 mM Tris Acetate final concentrations) was dispensed yielding a final reaction volume of […]. Luciferase luminescence was measured by a ViewLux plate reader within 5 minutes of enzyme-buffer addition. The % activity was determined by normalizing to the average readings of PTC124 (a positive control) relative to DMSO (0% Activity). The concentration-effect curves were then classified based on curve quality (r2), response magnitude and degree of measured activity.
Take `CCCCCCCCCCCC(=O)OCC(O)CO` (stereo not given): the “activity change, negative = inhibition” value was -18.2%.
Same read-out and setting: the same measure for `Cc1ncc(C[n+]2csc(CCOP(=O)(O)OP(=O)(O)O)c2C)c(N)n1`: 36.4%; for `CCCCC[C@H](O)/C=C/[C@@H]1[C@H]2C/C(=C/CCCC(=O)O)O[C@H]2C[C@H]1O`: 0.248%.
Same read-out and setting: the same measure for `CCC(C(=O)NC(N)=O)c1ccccc1` (stereo not given): 1.12%.
The same measure, in the same setting: the same measure for `NC(=O)C1c2ccccc2CCc2ccccc21`: 0.283%.
For `O=C(O)CCC/C=C\C[C@@H]1[C@@H](/C=C/[C@@H](O)COc2cccc(C(F)(F)F)c2)[C@H](O)C[C@@H]1O`, the “activity change, negative = inhibition” value was -6.04%.
Same read-out and setting: the same measure for `O=S(=O)(O)CCCS(=O)(=O)O`: -0.431%; for `CC/C=C\C/C=C\C/C=C\CCCCCCCC(=O)O`: -11.4%; for `CCCCC[C@H](O)/C=C/[C@H]1[C@H](O)CC(=O)[C@@H]1C/C=C\CCCC(=O)O`: 0.527%.
With `O=C1N=C2SCCN2C(=O)C1Cc1ccc(Cl)cc1` (stereo not given), the “activity change, negative = inhibition” value is -4.28%.
On the same count and under the same terms, under `CC(C)c1nc(N(C)S(C)(=O)=O)nc(-c2ccc(F)cc2)c1/C=C/C(O)CC(O)CC(=O)O` (stereo not given) stands 2.68%; under `O=P(O)(O)OP(=O)(O)OP(=O)(O)O`, 0.682%.
Still for that read-out and setting: the same measure for `N=C(N)c1ccc(/C=C/c2ccc(C(=N)N)cc2O)cc1`: 10.1%.
The same measure, in the same setting: the same measure for `N[C@@H](Cc1cc(I)c(Oc2ccc(O)c(I)c2)c(I)c1)C(=O)O`: -5.94%; for `CO/N=C(/C(=O)N[C@@H]1C(=O)N2C(C(=O)O)=C(COC(N)=O)CS[C@H]12)c1ccco1`: -5.8%.
Turning to `NC(=S)NS(=O)(=O)c1ccc(N)cc1`, the “activity change, negative = inhibition” value is -0.197%.
The same measure, in the same setting: the same measure for `C=C(C)C1CC=C(C)CC1` (stereo not given): 0.833%; for `CCCOc1cc(N)ccc1C(=O)OCCN(CC)CC`: -12.2% [at 24.9 µM]; for `C[N+]1(C)[C@@H]2CC(OC(=O)C(O)(c3cccs3)c3cccs3)C[C@H]1[C@@H]1O[C@@H]12` (stereo not given in full): 1.45%.
For `Oc1cc(O)cc(O)c1`, the “activity change, negative = inhibition” value was 0.0892%.
The same measure, in the same setting: under `CCOc1ccc(NC(=S)Nc2ccc(OCC)cc2)cc1` stands 2.38%.
Consider `Cc1nc(NS(=O)(=O)c2ccc(N)cc2)nc(C)c1Br`, for which the “activity change, negative = inhibition” value was 2.3%.
`COc1ccccc1N1CCN(CCCC(=O)c2ccc(F)cc2)CC1`: the “activity change, negative = inhibition” value was -0.258%.
On the same count and under the same terms, the same measure for `CC(C)(C)CC(C)(C)c1cc(Cc2cc(C(C)(C)CC(C)(C)C)cc(-n3nc4ccccc4n3)c2O)c(O)c(-n2nc3ccccc3n2)c1`: -3.47%.
Take `NC(=S)N=Nc1ccc(NN=C(N)N)cc1`: the Potency is 11.4 µM (active).
Regarding `CC(C)C1=CC2=CC[C@@H]3[C@](C)(CCC[C@@]3(C)C(=O)O)[C@H]2CC1`, the “activity change, negative = inhibition” value was -4.95%.
The same measure, in the same setting: under `C=CCN1CCCC1CNC(=O)c1cc(S(N)(=O)=O)cc(OC)c1OC` (stereo not given) stands 0.84%; under `C[C@H](CCC(=O)O)[C@H]1CC[C@H]2[C@@H]3CC[C@@H]4C[C@H](O)CC[C@]4(C)[C@H]3C[C@H](O)[C@]12C`, -3.98%.
Still for that read-out and setting: the same measure for `COc1ccc2c(=O)c(C)c(-c3ccccc3)oc2c1CN(C)C`: -0.921%; for `c1ccc2c(c1)Sc1ccccc1N2CCN1CCCC1`: 0.984%; for `COc1ccc(/C=N/NC(=O)c2ccncc2)c(C(=O)O)c1OC`: -14.1%.
Consider `CC(C)OC(=O)Nc1ccc2nc(-c3cscn3)[nH]c2c1`, for which the Potency was 9.07 µM (active).
On to `Nc1nc(=O)n([C@@H]2CS[C@H](CO)O2)cc1F`, for which the “activity change, negative = inhibition” value was 1.52%.
As to `CS(=O)(=O)c1ccc([C@@H](O)[C@@H](COC(=O)CN)NC(=O)C(Cl)Cl)cc1`, the “activity change, negative = inhibition” value is 2%.
Same read-out and setting: the same measure for `O=c1[nH]c(=O)n([C@H]2C[C@H](O)[C@@H](CO)O2)cc1/C=C/Br`: -0.444%.
Still for that read-out and setting: under `OC1OC[C@@H](O)[C@H](O)[C@@H]1O` (stereo not given in full) stands -1.45%; under `FC(F)OC(Cl)C(F)(F)F` (stereo not given), -5.46%.
Same read-out and setting: under `CCOC(=S)SSC(=S)OCC` stands -14.8%.
For `CC1=CC(=O)NS(=O)(=O)O1`, the “activity change, negative = inhibition” value is 2.64%.
Same read-out and setting: under `[O]=[Bi][O]C(=O)[O][Bi]=[O]` stands 0.898%.
